Test results published in US20210230599, “STEM-LOOP COMPOSITIONS AND METHODS FOR INHIBITING INTERLEUKIN-8” (VITRISA THERAPEUTICS, INC., published 2021).

molecular target: Interleukin-8 (IL8, CXCL8), C-terminal His-tagged (Homo sapiens, UniProt P10145 SEQ:1-72); assay: competition; competition TR-FRET; L1 mutant; conditions: tags: C-terminal 6xHis (Sino Biological); ssRNA; 2'-F G, 2'-OMe A/C/U, 5' C6NH2, 3' idT
Procedure: Activity of each of these variants were tested using a time resolved competition TR-FRET assay in which the labeled parent Aptamer 3 was competed with increasing concentrations of unlabeled variants for binding to IL8 (FIG. 14). Briefly, 2-fold dilutions of thermally equilibrated aptamers were made in TR-FRET Buffer (50 mM MOPS, pH 7.4, 125 mM NaCl, 5 mM KCl, 50 μM CHAPS, 0.1 mg/mL BSA, 1 mM CaCl₂, and 1 mM MgCl₂). 5 μL of aptamer or control solution was added to 5 μl mix of 10 nM C-terminal His-tagged-IL8, 60 nM ALEXA FLUOR® 647-labeled Aptamer, and 5 nM anti-His-Eu (Perkin Elmer) in a black wall low volume 384 well plate (Greiner). For control, 5 μl of 1000-fold excess of unlabeled parent aptamer or 5 μl TR-FRET buffer alone was added to the mix of ALEXA FLUOR® 647-labeled aptamer, His-IL8, and anti-His-Eu. The plate was covered with a plate seal and subsequently incubated in the dark for 1 hour at room temperature. The plate was read on a Biotek CYTATION™ 5 plate reader. Samples were excited at 330 nm and fluorescent values were collected at 665 nm. Data analysis was performed by subtracting the background value and plotting as percent inhibition, normalized to baseline in the absence of competitor. The values were fit by [Inhibitor] vs. response—Variable slope (four parameters) using GraphPad Prism Version 7.0 and then normalized to aptamer control to obtain an IC₅₀ relative to parent aptamer. Data is presented as log values of relative IC₅₀.
To confirm the sequence conservation of this loop, variants of Aptamer 32 were made (4 base pair S1 version of parent Aptamer 8) where each position of L1 was individually replaced with the other 3 bases and tested for binding in the competition TR-FRET assay.

Binding signal, > 10 fold worse than Aptamer 8:
CGGUGGAAAAUGUGAGAUGGGUUGCCG, CGGUGCGAAAUGUGAGAUGGGUUGCCG, CGGUAGGAAAUGUGAGAUGGGUUGCCG, CGGUGGGGAAUGUGAGAUGGGUUGCCG, CGGUGGGUAAUGUGAGAUGGGUUGCCG, CGGUGGCAAAUGUGAGAUGGGUUGCCG, CGGUGUGAAAUGUGAGAUGGGUUGCCG, CGGUUGGAAAUGUGAGAUGGGUUGCCG, CGGUCGGAAAUGUGAGAUGGGUUGCCG, CGGUGGGCAAUGUGAGAUGGGUUGCCG, CGGUGAGAAAUGUGAGAUGGGUUGCCG, CGGUGGUAAAUGUGAGAUGGGUUGCCG
